Test results reported in ChEMBL document CHEMBL1157539, “Thousands of chemical starting points for antimalarial lead identification” (Nature, 2010).

test system: Plasmodium falciparum; assay: GSK_TCMDC: Inhibition of Plasmodium falciparum 3D7 in whole red blood cells, using parasite LDH activity as an index of growth. Test compounds present at 2uM; assay type: functional

Row | SMILES | Inhibition [%]
1 | COc1ccc2nccc(NC(=O)N3CCC(NCc4cc5ccccc5[nH]4)CC3)c2n1.O=C(O)C(=O)O | 85
2 | CC(C)CNC(=S)N1CCCN(c2nc3ccc(Cl)cc3s2)CC1 | 95
3 | CC(C)(C)c1ccc(-c2ccccc2CNC(=O)c2cccc(O)c2)cc1 | 99
4 | COc1cc2c(OC)cccc2cc1CNCCCCCCNCc1cc2cccc(OC)c2cc1OC.CS(=O)(=O)O | 95
5 | Cc1ccc(/C=C/C(=O)NCCCCCN2CCC(c3c[nH]c4ccccc34)CC2)cc1 | 86
6 | CCCCc1ccc(C(=O)NC2CCN(C[C@H](O)c3ccnc4ccc(OC)cc34)CC2)cc1 | 91
7 | CCC(CC)(Cc1ccccc1)NC(=O)[C@H](CC1CCCCC1)Nc1ccc(C#N)c2ccccc12.O=C(O)C(F)(F)F | 95
8 | CC(C)(C)OC(=O)NCc1ccc(Nc2nnc(-c3cccc(C(=O)NCCC(c4ccccc4)c4ccccc4)c3)o2)cc1 | 100
9 | CCN(CC)CCN(Cc1ccc(-c2ccc(C(F)(F)F)cc2)cc1)C(=O)Cn1c(CCc2cccc(F)c2F)nc(=O)c2sccc21.O=C(O)C(O)C(O)C(=O)O | 96
10 | CC(C)CNCc1ccc(-c2ccc(CN(CCCN3CCN(C)CC3)C(=O)CCC3CCCC3)cc2)cc1.O=C(O)C(F)(F)F | 96
11 | O=S(=O)(Nc1cccc(CCN2CCC(N3CCCCC3)CC2)c1)c1ccc(Oc2ccccc2)nc1 | 99
12 | Oc1ccc(OCc2ccccn2)cc1 | 98
13 | Br.NCC(=O)NC12CC3CC(CC(C3)C1)C2 | 87
14 | O=C(N[C@H]1CCN(Cc2ccc(OC3CCN(Cc4ccccc4)CC3)c(Br)c2)C1)c1ccc(Cl)c(Cl)c1.O=C(O)C(F)(F)F | 100
15 | Cc1c(Cl)cccc1S(=O)(=O)Nc1ccc(CCN2CCC(N)CC2)cc1.Cl | 90
16 | Cl.N=C(Cc1ccc(Cl)cc1)NCCN1CCCCCC1 | 93
17 | Cc1nc(C)c(C2CCC(c3ccc(Cl)cc3)CC2)c(O)c1Cl (stereo unspecified) | 98
18 | O=C(N[C@@H](Cc1ccccc1)CN1CCC(Oc2ccc(F)cc2)CC1)c1ccc(OCCCN2CCCCC2)cc1.O=C(O)C(F)(F)F | 100

Row | SMILES | Inhibition [%]
19 | CC(C)(C)c1ccc2[nH]c(-c3ccc(/C=C/C(=O)NCc4cccc(C(F)(F)F)c4)cc3)nc2c1 | 93
20 | COc1ccc(-c2cccc(NC(=O)c3ccc(Cl)cc3)c2)cc1CN(C)CCN(C)C.O=C(O)C(F)(F)F | 99
21 | O=[N+]([O-])c1cccc(C=NNc2nc(=Nc3ccccc3)[nH]c(=Nc3ccccc3)[nH]2)c1 | 99
22 | CCS(=O)(=O)O.Cc1cc(NC(=O)NC(=N)N)ccc1Cl | 100
23 | C[C@@H](Oc1cc(-n2cnc3ccc(NC(=O)CCN4CCCCC4)cc32)sc1C(N)=O)c1ccccc1Cl | 100
24 | O=C(O)C(F)(F)F.c1ccc2[nH]c(-c3ccc(-c4ccc(CN5CCN(CCN6CCOCC6)CC5)cc4)cc3)nc2c1 | 98
25 | CCN(CCCN1CCCCC1)c1cc(C)nc(Nc2ccc(Cl)c(C(F)(F)F)c2)n1.O=C(O)C(F)(F)F | 96
26 | Cc1n[nH]c2ccc(-c3cc(OC[C@@H](N)Cc4ccccc4)cnc3-c3ccc(OCc4cccc(F)c4)cc3)cc12.O=C(O)C(F)(F)F | 98
27 | Cc1cccc(OCC(=O)Nc2cccc(NC(=O)COc3cccc(C)c3)n2)c1 | 98
28 | Cc1ccc(-c2cc3nc4c(c(NCCCn5ccnc5)n3n2)CCC4)cc1 | 94
29 | O=C(/C=C/c1ccc(Cl)cc1)NCCCCCN1CCC(c2c[nH]c3ccccc23)CC1 | 99
30 | Cl.NOCCCOc1ccccc1 | 100
31 | N#Cc1cccc(NC(=O)c2cccc(S(=O)(=O)NC3CCN(CC4CCCCC4)C3)c2)c1.O=C(O)C(F)(F)F (stereo unspecified) | 100
32 | N#Cc1ccc(C(=O)NC2CCN(CCCCCNC(=O)/C=C/c3ccc(Cl)c(Cl)c3)CC2)cc1 | 98
33 | CN(C)CCNC(=O)c1ccc2c(c1)n(C1CCN(S(=O)(=O)c3ccc(-c4ccccc4)cc3)CC1)c(=O)n2CC1CCCCC1 | 100
34 | N=C(N)c1ccc(Nc2nccc(Nc3nc(-c4ccccc4)cs3)n2)cc1.O=C(O)C(F)(F)F | 96
35 | c1cncc(-c2cc(N3CCCCC3)nc(-c3ccncc3)n2)c1 | 99
36 | CN(C)c1ccc(-c2csc(C(=O)NCC3CCN(CC4CCCCC4)C3)c2)cc1.O=C(O)C(F)(F)F (stereo unspecified) | 86
